Measured values as given in PubChem BioAssay (Tox21).
Results filed as inconclusive are left out. The source made the active and inactive calls. Unless noted, calls follow the shape of the full dose curve.

Columns and labels:
[1] = Nuclear factor erythroid 2-related factor 2/antioxidant responsive element (Nrf2/ARE) small molecule agonists: qHTS cell viability counter screen in human keratinocytes (AID 1919968; active = well fitted curve in the direction sought with a large enough effect in the repeat runs; an effect the other way counts as inactive or inconclusive; also: nearly all actives have a fitted effect of over 55% in size)
Procedure, shortened: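 CellTiter-Fluor fluorescence, read 1 h after reagent, gave viability in the same wells as the ARE-luciferase assay. KeratinoSens cells (1,500/well) had 23 h compound exposure at 37 C/5% CO2 following 5 h plating.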

[2] = Nuclear factor erythroid 2-related factor 2/antioxidant responsive element (Nrf2/ARE) small molecule agonists: luciferase reporter gene qHTS assay in human keratinocytes (AID 1919969); also: nearly all actives have a fitted effect of over 35% in size
[3] = molecular target: Gonadotropin-releasing hormone receptor (Homo sapiens) (UniProt P30968); assay: Human gonadotropin-releasing hormone receptor (GnRHR) small molecule agonists, calcium flux assay in GnRHR-HEK293 cells (AID 1920063); also: nearly all actives have a fitted effect of over 35% in size
Chain of Gonadotropin-releasing hormone receptor (Homo sapiens) (P30968 whole entry, looked up): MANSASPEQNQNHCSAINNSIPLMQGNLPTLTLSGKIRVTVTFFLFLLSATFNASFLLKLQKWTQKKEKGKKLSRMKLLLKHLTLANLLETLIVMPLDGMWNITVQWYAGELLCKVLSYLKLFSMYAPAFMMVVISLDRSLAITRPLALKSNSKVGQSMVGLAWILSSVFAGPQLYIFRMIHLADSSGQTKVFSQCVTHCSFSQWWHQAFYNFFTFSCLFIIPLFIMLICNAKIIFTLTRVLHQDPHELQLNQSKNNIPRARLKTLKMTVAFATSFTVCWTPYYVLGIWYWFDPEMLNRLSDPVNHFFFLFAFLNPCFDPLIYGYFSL
Procedure, shortened: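 Agonist mode: compounds at 15 concentrations, in triplicate, went onto calcium dye-loaded GnRHR-HEK293 cells. Intracellular calcium was then followed as 480/540 nm fluorescence at 1 s intervals over 3 min.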

[4] = molecular target: KiSS-1 receptor (Homo sapiens) (UniProt Q969F8); assay: Human kisspeptin (KISS1R) small molecule agonists, calcium flux assay in KISS1R-HEK293 cells (AID 1920064; active = well fitted curve in the direction sought with a large enough effect in the repeat runs; an effect the other way counts as inactive or inconclusive)
Chain of KiSS-1 receptor (Homo sapiens) (Q969F8 whole entry, looked up): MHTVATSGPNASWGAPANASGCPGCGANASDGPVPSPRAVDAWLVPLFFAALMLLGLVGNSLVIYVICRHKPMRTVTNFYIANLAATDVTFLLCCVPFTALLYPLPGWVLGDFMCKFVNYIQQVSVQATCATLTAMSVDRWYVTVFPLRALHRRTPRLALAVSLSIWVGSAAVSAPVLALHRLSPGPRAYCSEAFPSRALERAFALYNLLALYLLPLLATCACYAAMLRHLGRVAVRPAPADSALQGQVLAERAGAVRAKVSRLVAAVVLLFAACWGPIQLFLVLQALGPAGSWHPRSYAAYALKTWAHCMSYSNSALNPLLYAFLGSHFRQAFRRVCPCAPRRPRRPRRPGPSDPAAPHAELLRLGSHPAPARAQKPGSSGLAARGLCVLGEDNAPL
Procedure, shortened: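 Agonist mode: intracellular calcium rise tracked at 1 s intervals over 3 min (480/540 nm) immediately after compound addition to dye-loaded KISS1R-HEK293 stable cells. Each compound tested at 15 concentrations in triplicate.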

[5] = G protein-coupled receptor (GPCR) small molecule agonists, calcium flux assay: HEK293 wild type cell line counter screen (AID 1920065)
Procedure, shortened: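 Calcium flux counter screen: compound added in agonist mode at 15 concentrations in triplicate to dye-loaded parental HEK293 cells. Fluorescence (480/540) read kinetically for 3 min; ATP served as positive control.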

[6] = p53 small molecule agonists, cell-based qHTS assay with human liver microsomes (AID 1963577);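 also: p53 response element beta-lactamase reporter cells with liver microsomes plus NADPH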
Procedure, shortened: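 Metabolically competent format: test substances, human liver microsomes and NADPH (both 0.5 mg/mL final) incubated with p53RE-bla cells 16 h at 37 C. Beta-lactamase reporter signal then quantified by fluorescence.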

[7] = p53 small molecule agonists, cell-based qHTS assay with rat liver microsomes (AID 1963578)
Procedure, shortened: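 Each plate received p53RE-bla cells, then compound, then rat liver microsomes and NADPH (both 0.5 mg/mL final). Plates were held 16 h at 37 C, and beta-lactamase activity was detected with LiveBLAzer over 2 h.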

[8] = p53 small molecule agonists, cell-based qHTS assay with human liver microsomes: qHTS cell viability counter screen (AID 1963579); also: nearly all actives have a fitted effect of over 45% in size
Procedure, shortened: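 Tox21 library compounds, delivered from DMSO stocks, were tested on p53RE-bla cells together with 0.5 mg/mL human liver microsomes and 0.5 mg/mL NADPH (final) over 16 h at 37 C; CellTiter-Glo luminescence served as the cytotoxicity measure.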

[9] = p53 small molecule agonists, cell-based qHTS assay with rat liver microsomes: qHTS cell viability counter screen (AID 1963580); also: nearly all actives have a fitted effect of over 45% in size
Procedure, shortened: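 Rat liver microsome (0.5 mg/mL final) and NADPH (0.5 mg/mL final) co-incubation with compounds for 16 h at 37 C on HCT-116 p53RE-bla cells; cytotoxicity taken from intracellular ATP luminescence.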

[10] = p53 small molecule agonists, cell-based qHTS assay: qHTS cell viability counter screen (AID 1963581); also: nearly all actives have a fitted effect of over 45% in size
Procedure, shortened: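 Counter screen read by CellTiter-Glo luminescence (ATP content, 30 min at room temperature), run in the same wells as the beta-lactamase reporter read. HCT-116 p53RE-bla cells saw compounds for 16 h at 37 C.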

[11] = p53 small molecule agonists, cell-based qHTS assay (AID 1963582; active = well fitted activation curve with a large enough effect in the signal ratio in the repeat runs, not every such curve was filed as active; the % refers to the signal ratio)
Procedure, shortened: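 Read-out is beta-lactamase FRET fluorescence after 2 h at room temperature with LiveBLAzer B/G substrate. p53 response element-bla cells were treated 16 h at 37 C with compounds in DMSO, added 5 h after seeding.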

[12] = cAMP Responsive Elements (CRE) small molecule agonists, cell-based qHTS assay (AID 1963590)
Procedure, shortened: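 Agonist mode: compound added to CRE-bla HEK 293T cells (2,000/well, 18 h after plating) for 3 h at 37 C/5% CO2. Reporter activity detected via FRET beta-lactamase substrate, 2 h room-temperature loading.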

[13] = cAMP Responsive Elements (CRE) small molecule antagonists, cell-based qHTS assay (AID 1963591; active = well fitted inhibition curve with a large enough effect in the signal ratio in the repeat runs, not every such curve was filed as active; the % refers to the signal ratio)
Procedure, shortened: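 Antagonist mode: compounds are added alongside the adenylyl cyclase activator NKH477 (0.25 uM final) to CRE-bla HEK293T cells for 3 h. LiveBLAzer FRET substrate, 2 h at room temperature, reports bla expression.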

[14] = molecular target: Beta-2 adrenergic receptor (Homo sapiens) (UniProt P07550); assay: Adrenergic beta2 receptor (ADRB2) small molecule antagonists, cell-based qHTS assay (AID 1963592); also: series mostly up to about 92 µM; nearly all actives have a fitted effect of over 50% in size
Chain of Beta-2 adrenergic receptor (Homo sapiens) (P07550 whole entry, looked up): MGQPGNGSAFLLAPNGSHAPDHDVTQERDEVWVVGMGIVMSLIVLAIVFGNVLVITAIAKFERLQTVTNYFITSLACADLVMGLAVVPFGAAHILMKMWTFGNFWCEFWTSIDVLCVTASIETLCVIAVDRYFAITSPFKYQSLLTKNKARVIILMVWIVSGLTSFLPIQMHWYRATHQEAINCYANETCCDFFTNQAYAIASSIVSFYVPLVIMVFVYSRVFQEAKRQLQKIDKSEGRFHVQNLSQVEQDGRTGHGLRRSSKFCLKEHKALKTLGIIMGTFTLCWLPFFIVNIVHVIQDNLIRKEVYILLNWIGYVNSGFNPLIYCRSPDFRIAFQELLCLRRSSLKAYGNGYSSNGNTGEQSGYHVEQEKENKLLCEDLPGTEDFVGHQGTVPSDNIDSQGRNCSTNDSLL
Procedure, shortened: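 Assay format: CHO-ADRB2 cells, 18-20hr seeding at 37C/5% CO2, then compound plus 1nM isoproterenol agonist mix for 0.5hr RT. Homogeneous time-resolved fluorescence cAMP detection after 1hr, expressed as 665/615 nm ratio.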

[15] = molecular target: Beta-2 adrenergic receptor (Homo sapiens) (UniProt P07550); assay: Adrenergic beta2 receptor (ADRB2) small molecule agonists, cell-based qHTS assay (AID 1963593);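 also: CHO cells stably overexpressing human ADRB2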
Procedure, shortened: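 CHO cells stably over-expressing ADRB2 were plated overnight at 37C, then dosed with compounds plus a stimulation mix containing 100uM IBMX and 25uM Ro-20-1724 for 0.5hr at room temperature. cAMP was measured by HTRF competition, 1hr.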

[16] = molecular target: D(2) dopamine receptor (Homo sapiens) (UniProt P14416); assay: Dopamine D2 receptor (DRD2) small molecule agonists, cell-based qHTS assay (AID 1963594); also: nearly all actives have a fitted effect of over 35% in size
Chain of D(2) dopamine receptor (Homo sapiens) (P14416 whole entry, looked up): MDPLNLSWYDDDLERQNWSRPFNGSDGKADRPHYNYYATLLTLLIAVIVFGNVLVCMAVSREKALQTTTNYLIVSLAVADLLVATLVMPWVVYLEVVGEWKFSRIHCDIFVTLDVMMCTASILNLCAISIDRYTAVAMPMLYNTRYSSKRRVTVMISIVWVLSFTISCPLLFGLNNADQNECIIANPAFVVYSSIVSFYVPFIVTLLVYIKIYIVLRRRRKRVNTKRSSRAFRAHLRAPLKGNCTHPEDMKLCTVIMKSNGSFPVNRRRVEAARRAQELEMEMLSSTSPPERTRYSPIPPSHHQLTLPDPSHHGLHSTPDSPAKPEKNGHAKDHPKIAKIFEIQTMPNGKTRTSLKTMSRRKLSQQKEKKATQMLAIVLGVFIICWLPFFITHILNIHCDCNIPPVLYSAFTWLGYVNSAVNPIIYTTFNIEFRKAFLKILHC
Procedure, shortened: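 cAMP accumulation in DRD2-HEK293 cells measured by HTRF after 1 h detection; compounds added 10 min before NKH477 (200nM […]) forskolin-analogue stimulation, 30 min at room temperature, with Ro20-1724 present at 0.1 mM final.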

[17] = molecular target: D(2) dopamine receptor (Homo sapiens) (UniProt P14416); assay: Dopamine D2 receptor (DRD2) small molecule antagonists, cell-based qHTS assay (AID 1963595; active = well fitted inhibition curve with a large enough effect in the signal ratio in the repeat runs, with a control signal flat; the % refers to the signal ratio)
Procedure, shortened: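 Human DRD2 antagonist qHTS measuring cAMP by HTRF. The cells are exposed to compound for 10 min, then to NKH477 (200 nM) and quinpirole (12 nM) for 30 min at RT, with Ro20-1724 (0.1 mM) present throughout.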

[18] = molecular target: 5-hydroxytryptamine receptor 2A (Homo sapiens) (UniProt P28223); assay: 5-hydroxytryptamine receptor 2A (HTR2A) small molecule agonists, cell-based qHTS assay (AID 1963587); also: nearly all actives have a fitted effect of over 30% in size
Chain of 5-hydroxytryptamine receptor 2A (Homo sapiens) (P28223 whole entry, looked up): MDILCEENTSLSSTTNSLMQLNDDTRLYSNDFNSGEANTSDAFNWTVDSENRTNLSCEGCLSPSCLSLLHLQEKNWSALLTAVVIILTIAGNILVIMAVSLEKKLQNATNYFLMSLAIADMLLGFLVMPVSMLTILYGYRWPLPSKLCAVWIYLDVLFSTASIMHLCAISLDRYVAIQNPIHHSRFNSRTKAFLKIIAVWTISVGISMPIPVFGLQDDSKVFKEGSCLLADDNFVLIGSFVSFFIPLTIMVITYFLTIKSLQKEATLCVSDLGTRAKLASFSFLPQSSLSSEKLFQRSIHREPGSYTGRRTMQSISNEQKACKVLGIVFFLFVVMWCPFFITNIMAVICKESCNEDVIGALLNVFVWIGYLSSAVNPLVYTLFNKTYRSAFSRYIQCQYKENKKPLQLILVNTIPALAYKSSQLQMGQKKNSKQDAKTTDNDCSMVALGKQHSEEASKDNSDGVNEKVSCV
Procedure, shortened: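 Kinetic calcium-flux fluorescence (2 min, 1 sec intervals) after compound addition in agonist mode. HTR2A-CHO cells were cultured 18 h, then dye-loaded 1 h at 37 C.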

[19] = molecular target: Muscarinic acetylcholine receptor M1 (Homo sapiens) (UniProt P11229); assay: Cholinergic receptor muscarinic 1 (CHRM1) small molecule antagonists, cell-based qHTS assay (AID 1963588); also: nearly all actives have a fitted effect of over 40% in size
Chain of Muscarinic acetylcholine receptor M1 (Homo sapiens) (P11229 whole entry, looked up): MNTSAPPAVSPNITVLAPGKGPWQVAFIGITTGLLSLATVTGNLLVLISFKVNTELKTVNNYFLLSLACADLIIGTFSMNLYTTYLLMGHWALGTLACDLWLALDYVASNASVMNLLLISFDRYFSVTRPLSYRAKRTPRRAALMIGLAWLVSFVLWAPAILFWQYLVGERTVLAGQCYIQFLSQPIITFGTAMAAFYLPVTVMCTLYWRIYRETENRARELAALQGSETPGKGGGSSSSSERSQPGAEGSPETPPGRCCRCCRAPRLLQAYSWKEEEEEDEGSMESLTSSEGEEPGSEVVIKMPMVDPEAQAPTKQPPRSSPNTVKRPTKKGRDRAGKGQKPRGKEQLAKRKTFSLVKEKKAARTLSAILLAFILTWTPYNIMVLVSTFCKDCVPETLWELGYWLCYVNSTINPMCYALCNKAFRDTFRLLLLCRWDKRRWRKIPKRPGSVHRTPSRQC
Procedure, shortened: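 Compounds were tested at 15 concentrations in three independent runs. Dye-loaded CHRM1-CHO cells were exposed 5 min at room temperature before stimulation by acetylcholine added at 50nM. Intracellular calcium was read kinetically on FDSS for 3 min.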

Measured: Potency

CCOC(N)=O
inactive: [1] | [2] | [3] | [4] | [5] | [6] | [7] | [8] | [9] | [10] | [11] | [12] | [13] | [14] | [15] | [16] | [17]

OC[C@@H](O)[C@@H](O)[C@H](O)[C@H](O)CO
inactive: [1] | [2] | [3] | [4] | [5] | [6] | [7] | [8] | [9] | [10] | [11] | [12] | [13] | [14] | [15] | [16] | [17]

C[Si]1(C)O[Si](C)(C)O[Si](C)(C)O[Si](C)(C)O1
inactive: [1] | [2] | [3] | [4] | [5] | [6] | [7] | [8] | [9] | [10] | [11] | [18] | [19] | [12] | [13] | [14] | [15] | [16] | [17]

C[C@]12CC[C@@H]3c4ccc(O)cc4CC[C@H]3[C@@H]1C[C@@H](O)[C@@H]2O
inactive: [1] | [2] | [3] | [4] | [5] | [6] | [7] | [8] | [9] | [10] | [11] | [12] | [13] | [14] | [15] | [16] | [17]

Cn1c([N+](=O)[O-])cnc1COC(N)=O
inactive: [1] | [2] | [3] | [4] | [5] | [6] | [7] | [8] | [9] | [10] | [11] | [18] | [19] | [12] | [13] | [14] | [16]

OCCO
inactive: [1] | [2] | [3] | [4] | [5] | [6] | [7] | [8] | [9] | [10] | [11] | [12] | [13] | [14] | [15] | [16] | [17]

C=CC(C)CCCC(C)(C)O (centres undefined)
inactive: [1] | [2] | [3] | [4] | [5] | [6] | [7] | [8] | [9] | [10] | [11] | [18] | [19] | [12] | [13] | [14] | [15] | [17]

CCCCC1C(=O)N(c2ccccc2)N(c2ccccc2)C1=O
inactive: [1] | [2] | [3] | [4] | [5] | [6] | [7] | [8] | [9] | [10] | [11] | [12] | [13] | [14] | [15] | [16] | [17]
